# Screening results from PubChem BioAssay.
# ATXN viability: reduces viability in counter-screen for ATXN expression inhibitors. AID 651635. Potency, µM (titrated, usually from 56.7 µM), hits mostly cytotoxic. 400,000 compounds, 0.49% hits. S2 cells (HEK-293 line with an ATXN2-luciferase reporter) viability, CellTiter-Fluor protease fluorescence, 24 h; also: potency is read from the fitted curve at half-maximal effect; nearly all actives have a fitted effect of over 40% in size
# TGFb SMAD3 inh: TGF-b pathway inhibition; HepG2 CAGA-GFP TGF-b/SMAD3 reporter, GFP fluorescence, 18 h; TGF-beta stimulated, 500 pg/mL final; Potency, µM (doses to about 46.1 µM), without a hit: top-dose activity, negative = inhibition, actives largely listed as inhibitors; 410,000 compounds, 1.2% hits; AID 588855; also: potency is read from the fitted curve at half-maximal effect; % is scaled to controls: 0 for no effect and ±100 for the full control effect; nearly all actives have a fitted effect of over 65% in size
#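 Inhibition was scored as loss of TGF-beta-induced (500 pg/mL final, 18 hours, 37 degrees C) GFP in HEPG2 cells carrying a CAGA-GFP reporter, in DMEM with 1% FBS. Well GFP was summed per cell; Activity was normalised to unstimulated and stimulated DMSO wells, then concentration-response fitting.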
# HepG2 tox: HepG2 cytotoxicity, counter-screen for TGF-b inhibitors. HepG2 CAGA-GFP viability, ATP luminescence, 18 h. AID 588856. 410,000 compounds, 0.76% hits. Potency, µM (top dose mostly 46.1 µM), without a hit: top-dose activity change, negative = cytotoxicity, most hits filed as cytotoxic; also: potency is read from the fitted curve at half-maximal effect
#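 CellTiter-Glo luminescence gave cytotoxicity after 18 hours at 37 degrees C. The cells were HepG2 CAGA-GFP in 1% FBS DMEM, stimulated with 500 pg/mL TGF-beta after compound addition. %Activity was normalised to no-cell wells (complete cell-killing) and DMSO (no toxicity), and curves were fitted and classified.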
# ATXN2 expr inh: ATXN2 expression inhibition; HEK-293 ATXN2-luciferase reporter, luminescence, 24 h; Potency, µM (titrated, usually from 57 µM), for the others: at the top dose activity change, negative = inhibition, usual class: inhibitors; 360,000 compounds, 0.72% hits; AID 1745845; also: potency is read from the fitted curve at half-maximal effect; % is scaled to controls: 0 for no effect and ±100 for the full control effect; nearly all actives have a fitted effect of over 55% in size
#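 qHTS (up to 57 uM final) was run with 24 h compound exposure of reporter cells at 37 °C. Each well was multiplexed: SteadyGlo luminescence measured ATXN2-luciferase expression after a fluorogenic Gly-Phe-AFC viability readout (25 uM final).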
# Six1-Eya2 inh: blocks human Six1 binding to Eya2; 360,000 compounds, 0.56% hits; AlphaScreen GST-Six1/His-Eya2 binding, biochemical; active compounds read low; Q15475+O00167; activity change, % (concentration not given with the values); AID 651725; in the data active = activity change below about -65%; inconclusive = mostly about -30% to -63%; also: % is scaled to controls: 0 for no effect and ±100 for the full control effect
# Target sequence (O00167 whole entry, looked up): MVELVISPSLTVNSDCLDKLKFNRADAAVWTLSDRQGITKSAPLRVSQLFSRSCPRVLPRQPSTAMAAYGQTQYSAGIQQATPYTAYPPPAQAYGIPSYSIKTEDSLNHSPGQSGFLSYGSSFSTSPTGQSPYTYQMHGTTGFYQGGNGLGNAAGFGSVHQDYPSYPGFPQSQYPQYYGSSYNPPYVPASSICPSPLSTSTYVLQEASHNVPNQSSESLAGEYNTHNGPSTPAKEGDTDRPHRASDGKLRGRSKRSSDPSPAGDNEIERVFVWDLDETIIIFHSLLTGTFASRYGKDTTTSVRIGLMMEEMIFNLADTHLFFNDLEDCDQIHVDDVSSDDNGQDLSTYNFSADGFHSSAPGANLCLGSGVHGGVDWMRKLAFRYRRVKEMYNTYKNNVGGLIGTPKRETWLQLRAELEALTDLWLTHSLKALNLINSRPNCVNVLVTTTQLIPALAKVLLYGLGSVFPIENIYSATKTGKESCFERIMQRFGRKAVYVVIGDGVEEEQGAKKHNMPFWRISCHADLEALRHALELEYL
# Target sequence (Q15475 whole entry, looked up): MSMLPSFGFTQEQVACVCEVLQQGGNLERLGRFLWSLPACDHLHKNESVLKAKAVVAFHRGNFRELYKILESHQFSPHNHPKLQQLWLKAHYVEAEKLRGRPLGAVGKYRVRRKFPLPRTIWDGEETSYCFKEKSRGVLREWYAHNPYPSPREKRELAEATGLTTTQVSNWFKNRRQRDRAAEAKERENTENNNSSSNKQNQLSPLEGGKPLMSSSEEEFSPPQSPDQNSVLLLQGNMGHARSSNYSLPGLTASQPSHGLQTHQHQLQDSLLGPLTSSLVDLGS
#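 AlphaScreen luminescence read after one hour at 37 °C in darkness. Pin-transferred compounds met GST-Six1 and His-Eya2 protein (5X stock 250 nM/500 nM) plus glutathione donor and Ni-chelate acceptor beads (5X, 50 ug/mL).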
# CtBP-E1A inh: blocks the CtBP interaction with E1A; AlphaScreen GST-E1A/His-CtBP binding, 1536-well; active compounds read low; activity change, % (test concentration not listed); 340,000 compounds, 0.49% hits; AID 651724; in the data active = activity change below about -65%; inconclusive = mostly about -30% to -63%; also: % is scaled to controls: 0 for no effect and ±100 for the full control effect
#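 GST-E1A and His-tagged CtBP (125 nM each as 5X stock) were preincubated with pin-transferred compound for 2 h at 37 °C in the dark, then glutathione donor and nickel acceptor beads were added for 1 h before AlphaScreen reading.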
# Active calls of the source: *; i = inactive; ? = inconclusive; / = no result given; ! = not active in a repeat; [ ] = remark or other dose. A selection: hits, their analogues and other compounds. The true share with any hit is near 2.8%. Unless noted, calls follow the shape of the dose curve; as a rule, active = well fitted curve in the direction sought with a large enough effect; inconclusive = small, poorly fitted or top-dose-only effect, or another doubt; inactive = no such curve, though single readings can be large; an effect the other way counts as inactive or inconclusive.
SMILES,ATXN viability,TGFb SMAD3 inh,HepG2 tox,ATXN2 expr inh,Six1-Eya2 inh,CtBP-E1A inh
O=c1c2ccccc2nc(/C=C\c2cccc(Br)c2)n1-c1ccc(O)cc1,/,13µM*,-105%,/,/,/
O=C(N[C@@H]1N=C(c2ccccc2F)c2cccc3c2N(CC3)C1=O)c1cc2ccccc2[nH]1,i,/,/,84%,/,/
CC(C)(C)c1ccc(C(=O)Nc2ccc3nc(SCC(=O)N4CCCC4)sc3c2)cc1,/,?,-21%,/,/,/
Ic1ccccc1CN[C@@H]1C2CCN(CC2)[C@@H]1C(c1ccccc1)c1ccccc1,22µM*,?,11µM*,?,-8,-6
c1ccc2c(CNC3CCCCCC3)c[nH]c2c1,28µM*,?,-113%,20µM*,-15,41
CCCCC(=O)N/N=C/c1c(O)n(CCCC)c(=S)[nH]c1=O,i,0%,-22%,?,-74*,-66*
O=C1NC2C(=CC(O)C(O)C2O)c2cc3c(cc21)OCO3 (stereo unspecified),?,?,-4%,0.95µM*,-9,3
COCCOCCO,i,/,/,-5%[116 µM],/,/
CCc1ccc(N2C(=O)NC(=O)/C(=C\C=C\c3ccco3)C2=O)cc1,10µM*,?,-33%,/,-8,/
C1=C2CCCN[C@H]2[C@@H]2C[C@H]1[C@@H]1CCCCN1C2,/,/,/,-16%,/,/
ClC1=C(Cl)C(Cl)=C(Cl)C1=C/C=C/c1ccccc1,?,-2%,-2%,?,-9,2
COC(=O)C1=C(c2ccc(Cl)c(C(F)(F)F)c2)C[C@@H]2CC[C@H]1N2C(=O)N1CCC(O)(c2ccc(Cl)cc2)CC1,?,14µM*,-46%,?,-2,0
C[C@@]12OC(=O)[C@]1([C@@H](O)[C@@H]1C=CCCC1)NC(=O)[C@H]2CCCl,/,/,/,0.019µM*,/,/
COc1cc(C[C@@H](C)N)c(OC)cc1C,?,/,/,-19%[116 µM],/,/
CC1CCCCN1S(=O)(=O)c1ccc2c(c1)oc(=O)n2CC(=O)Nc1ccc(Cl)cc1 (stereo unspecified),i,?,-28%,-9%,/,/
Cc1ccc(NC(=O)NCc2ccc3c(c2)CCN3C(=O)c2ccccc2)c(Cl)c1,i,?,-13%,-31%,/,/
CN(C(=O)Oc1ccc([N+](=O)[O-])cc1)c1ccccc1,i,-3%,24%,5%,4,-4
Fc1ccccc1CNC1CN2CCC1CC2 (stereo unspecified),i,1%,-15%,-7%,8,1
CCOc1cccc(=NC2CCCCC2)c2c(C)n(C)c(C)c12,?,10µM*,-10%,?,-18,-23
Cc1cc(C)cc(N2C(=O)NC(=O)/C(=C\C=C\c3ccco3)C2=O)c1,?,?,-6%,?,-16,-7
COC(=O)C1=C(c2cccc(OCc3ccccc3)c2)C[C@@H]2CC[C@H]1N2C(=O)NC1CCN(Cc2ccccc2)CC1,/,?,13µM*,?,-11,-18
O=C1NC[C@H](CCCCN2C[C@@H](Cc3ccccc3)N(CCC3CCCCC3)C(=O)C2=O)N(CCC2CCCCC2)C1=O,i,/,/,14%,13,0
Cn1c(=O)c2c(nc(N/N=C/c3c(O)n(-c4ccccc4)c(=S)[nH]c3=O)n2C)n(C)c1=O,i,9%,24%,1%,-84*,-84*
C#C[C@]1(O)C=C[C@H]2[C@@H]3CCC4=CC(=O)CC[C@@H]4[C@H]3CC[C@@]21CC,i,/,/,-13%,/,/
Cc1c2ccncc2c(C)c2c1[nH]c1ccccc12,?,?,13µM*,14µM*,-2,8
SMILES,ATXN viability,TGFb SMAD3 inh,HepG2 tox,ATXN2 expr inh,Six1-Eya2 inh,CtBP-E1A inh
CN(C)c1ccc(-[n+]2c(-c3ccccc3)cc(-c3ccccc3)cc2-c2ccccc2)cc1,?,4µM*,-36%,?,?,?
CN1[C@@H]2CC[C@H]1CC(OC1c3ccccc3CCc3ccccc31)C2 (stereo partly specified),i,52%,-32%,-5%,-1,0
CCc1ccc(NP(=O)(Oc2ccccc2F)Oc2ccccc2F)cc1,i,18µM*,-104%,1%,-2,-1
COc1ccc(C(=O)Nc2ccc(-c3cc(C(F)(F)F)nn3-c3ccccc3)cc2)cc1OC,i,9%,-20%,?,/,/
CCN1CCCC1CNC(=O)C(O)(c1ccccc1)c1ccccc1 (stereo unspecified),i,/,/,7%,/,/
O=C(CBr)Nc1ccc(Cl)cc1C(=O)c1ccccc1F,i,/,/,-7%,/,/
CC(C)c1ccc(N2C(=O)NC(=O)/C(=C/C=C/c3ccco3)C2=O)cc1,/,?,16%,28µM*,-24,3
CC1Sc2c(C(=O)O)c(=O)c3cc(F)c(N4CCNCC4)cc3n21 (stereo unspecified),i,/,/,6%,/,/
CCc1ccc(NC(=O)CN2C(=O)C3(SCC(=O)N3c3ccc(F)c(F)c3)c3ccccc32)cc1 (stereo unspecified),i,?,-22%,?,/,/
O=C(Cn1c(=O)oc2cc(S(=O)(=O)N3CCCC3)ccc21)NCc1ccc(Cl)cc1,i,-9%,-33%,-34%,/,/
O=[N+]([O-])c1ccc(N2CCOCC2)c2cccnc12,/,-14%,-1%,/,0,/
Oc1cc[c]([Hg][Cl])cc1,3.2µM*,/,/,/,/,/
CN(C)c1ccc(CN2CCc3nc(N4CCN(c5ccccn5)CC4)ncc3C2)cc1,?,8.9µM*,-32%,28µM*,/,/
CC1=C(O)C(=O)C=C2C1=CC=C1C2(C)CCC2(C)C3CC(C)(C(=O)O)CCC3(C)CCC12C (stereo unspecified),5.6µM*,2µM*,3.2µM*,4.5µM*,-7,-1
CCCCC(=O)N/N=C/c1c(O)n(Cc2ccco2)c(=O)[nH]c1=O,i,-3%,-17%,6%,-75*,?
C[C@]12CC[C@H]3[C@@H](CCC4=CC(=O)CC[C@@]43C)[C@H]1CC[C@H]2OC(=O)CCC1CCCC1,/,/,/,-4%,/,/
O=C1NC(=O)N(c2ccccc2)C(=O)/C1=C\C=C\c1ccccc1,14µM*,7.1µM*,-49%,14µM*,-8,3
O=C(N/N=C/c1c(O)n(Cc2ccc(F)cc2)c(=S)[nH]c1=O)c1ccncc1,i,30%,23%,12%,?,-67*
O=c1[nH]c2ccccc2n1C1CCN(C(c2cc3ccccc3o2)c2nnnn2Cc2ccccc2)CC1 (stereo unspecified),/,?,6%,20µM*,-6,?
Cn1c(NN=O)nc2ccccc21,14µM*,?,-25%,?,?,?
